The target in assay [1] is human Elastase, ELANE (gene 1991) (UniProt P08246). The assay can be described thus: NVS_ENZ_hElastase: NovaScreen (NVS) Enzymatic Assay for human Elastase (AID 2283153). The gist of the method: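 Concentration-response to 50 uM max, run singly for chemicals passing a threshold (e.g., 30% inhibition) in a duplicate 25 uM single-point screen. Neutrophil-derived human elastase, absorbance read-out of enzyme activity at 1.5 h; DMSO baseline.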

The target in assay [2] is human Insulin Receptor (InsR), INSR (gene 3643) (UniProt P06213). Description: NVS_ENZ_hInsR: NovaScreen (NVS) Enzymatic Assay for human Insulin Receptor (InsR) (AID 2283168). In outline:
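Cell-free enzyme assay read 1 h post-dose by fluorescence after substrate/product mobility-shift separation. Duplicate 25 uM primary screen, then singleton concentration-response up to 50 uM for compounds passing threshold; loss of signal vs DMSO.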

The target of assay [3] is human FYN Proto-Oncogene, Src family Tyrosine Kinase (Fyn), FYN (gene 2534) (UniProt P06241). The assay can be described thus: NVS_ENZ_hFyn: NovaScreen (NVS) Enzymatic Assay for human FYN Proto-Oncogene, Src family Tyrosine Kinase (Fyn) (AID 2283161). The gist of the method: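 Cell-free kinase activity read by fluorescence after mobility-shift separation of substrate and product, 1 h post-dose. Initial single concentration 25 uM in duplicate, then concentration-response follow-up; DMSO baseline.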

Assay [4] deals with human Janus Kinase 2 (Jak2), JAK2 (gene 3717) (UniProt O60674). Description: NVS_ENZ_hJak2: NovaScreen (NVS) Enzymatic Assay for human Janus Kinase 2 (Jak2) (AID 2283169). The gist of the method: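 Single-point duplicate screen at 25 uM, with hits run in concentration series to a 50 uM top dose. Substrate-product separation by mobility shift with fluorescence detection, 1 h post-dosing; DMSO baseline.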

For assay [5], the target named is human c-Jun N-terminal Kinases (JNK2), MAPK9 (gene 5601) (UniProt P45984). Description: NVS_ENZ_hJNK2: NovaScreen (NVS) Enzymatic Assay for human c-Jun N-terminal Kinases (JNK2) (AID 2283171). In outline: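 Chemicals first tested in duplicate at 25 uM, then in singleton concentration series up to 50 uM, against extracted JNK2 enzyme. Activity loss read by fluorescence with mobility-shift separation 1 h post-dose; DMSO baseline.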

Assay [6] addresses Mitogen-activated protein kinase 3 (Homo sapiens) (UniProt P27361). Description: NVS_ENZ_hMAPK3: NovaScreen (NVS) Enzymatic Assay for human Mitogen-Activated Protein Kinase 3 (MAPK 3) (AID 2283177). In outline:
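Chemicals were first tested in duplicate at 25 uM, with hits re-run as concentration series (max 50 uM). Recombinant enzyme activity, measured 1 h post-dose in a cell-free format, was read by fluorescence/mobility shift relative to DMSO.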

For assay [7], the target named is Glycogen synthase kinase-3 beta (Homo sapiens) (UniProt P49841). The assay can be described thus: NVS_ENZ_hGSK3b: NovaScreen (NVS) Enzymatic Assay for human Glycogen Synthase Kinase-3 beta (GSK3b) (AID 2283165). In outline:
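Recombinant enzyme with specific fluorescent substrate, 1 h, product separated by electrophoretic mobility shift. Primary duplicate screen at 25 uM; actives (e.g. 30% inhibition) followed in singleton concentration-response to 50 uM. Signal loss fitted versus DMSO.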

The target in assay [8] is human Esterase Plasma (ES), BCHE (gene 590) (UniProt P06276). Description: NVS_ENZ_hES: NovaScreen (NVS) Enzymatic Assay for human Esterase Plasma (ES) (AID 2283157). In outline:
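Primary single-concentration screen at 25 uM in duplicate, then concentration-response to a 50 uM top dose. Human plasma esterase activity detected colorimetrically after 0.25 h incubation, with DMSO as baseline.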

The target in assay [9] is human Ephrin type-A Receptor 1 (EphA1), EPHA1 (gene 2041) (UniProt P21709). The assay can be described thus: NVS_ENZ_hEphA1: NovaScreen (NVS) Enzymatic Assay for human Ephrin type-A Receptor 1 (EphA1) (AID 2283158).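 Also: activity is signal loss versus DMSO meaning EphA1 kinase inhibition.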 In outline:
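Cell-free kinase activity with recombinant protein, 1 hour after dosing; product separated by electrophoretic mobility shift, fluorescence read. Primary screen at 25 uM in duplicate; hits run as concentration-response up to 50 uM, relative to DMSO.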

In assay [10] the target is Histone deacetylase 3 (Homo sapiens) (UniProt O15379). Description: NVS_ENZ_hHDAC3: NovaScreen (NVS) Enzymatic Assay for human Histone Deacetylase 3 (HDAC3) (AID 2283163). The gist of the method: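 Cell-free enzyme format: loss of fluorescent product after mobility-shift separation, 1 h incubation, recombinant human HDAC3. Single 25 uM duplicate screen first, then concentration series to a 50 uM top for hits; DMSO as baseline.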

For assay [11], the target named is Collagenase 3 (Homo sapiens) (UniProt P45452). The assay can be described thus: NVS_ENZ_hMMP13: NovaScreen (NVS) Enzymatic Assay for human Matrix Metalloproteinase-13 (MMP13) (AID 2283182). In outline: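 Recombinant MMP13 cleaving fluorescent substrate, cell-free, measured 1 h after dosing. Primary duplicate screen at 25 uM; actives tested in concentration-response up to 50 uM; loss of signal relative to DMSO.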

Assay [12] concerns the target human Matrix Metalloproteinase-3 (MMP3), MMP3 (gene 4314) (UniProt P08254). The assay can be described thus: NVS_ENZ_hMMP3: NovaScreen (NVS) Enzymatic Assay for human Matrix Metalloproteinase-3 (MMP3) (AID 2283185). The gist of the method: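 Fluorescent substrate turnover by recombinant MMP3 read after 1 h, signal loss scored against DMSO. Compounds first run in duplicate at 25 uM single dose, then actives confirmed by concentration series.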

In assay [13] the target is human Phosphodiesterase 4A1 (PDE4A1), PDE4A (gene 5141) (UniProt P27815). The assay can be described thus: NVS_ENZ_hPDE4A1: NovaScreen (NVS) Enzymatic Assay for human Phosphodiesterase 4A1 (PDE4A1) (AID 2283191). In outline:
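Fluorescent substrate turnover by recombinant PDE4A1 read after 1 h by mobility-shift separation. Primary duplicate screen at 25 uM; hits retested in concentration series with a 50 uM maximum, relative to DMSO.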

Assay [14] has as its target human Matrix Metalloproteinase-7 (MMP7), MMP7 (gene 4316) (UniProt P09237). Description: NVS_ENZ_hMMP7: NovaScreen (NVS) Enzymatic Assay for human Matrix Metalloproteinase-7 (MMP7) (AID 2283183). In outline:
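Compounds first tested at 25 uM in duplicate, then at up to 50 uM in concentration series if active. Protease activity measured by fluorescence intensity 1 h after dosing, with fitting relative to DMSO.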

Assay [15] addresses human LYN Proto-Oncogene, Src family Tyrosine Kinase (LynA), LYN (gene 4067) (UniProt P07948). The assay can be described thus: NVS_ENZ_hLynA: NovaScreen (NVS) Enzymatic Assay for human LYN Proto-Oncogene, Src family Tyrosine Kinase (LynA) (AID 2283173). The gist of the method: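 Recombinant kinase with fluorescent substrate; product separated from substrate by electrophoretic mobility shift and read 1 h after dosing. Duplicate screen at 25 uM, then concentration-response up to 50 uM; activity scored as signal loss against DMSO.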

Assay [16] addresses human Mitogen- and Stress-activated Protein Kinase-1 (Msk1), RPS6KA5 (gene 9252) (UniProt O75582). The assay can be described thus: NVS_ENZ_hMsk1: NovaScreen (NVS) Enzymatic Assay for human Mitogen- and Stress-activated Protein Kinase-1 (Msk1) (AID 2283187). In outline: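 Chemicals first run in duplicate at 25 uM, with actives followed up in singleton concentration series to 50 uM maximum. Enzyme activity came from substrate/product mobility-shift separation with fluorescence detection after 1 h incubation of the recombinant protein.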

For assay [17], the target named is cAMP-dependent protein kinase catalytic subunit alpha (Homo sapiens) (UniProt P17612). Description: NVS_ENZ_hPKA: NovaScreen (NVS) Enzymatic Assay for human Protein Kinase A (PKA) (AID 2283192). The gist of the method:
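Cell-free kinase activity read by fluorescence after mobility-shift separation of substrate and product, 1 h post-dosing. Single-concentration duplicate screen (25 uM) preceded singleton concentration series (top 50 uM); loss of signal versus DMSO.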

For assay [18], the target named is human Matrix Metalloproteinase-2 (MMP2), MMP2 (gene 4313) (UniProt P08253). Description: NVS_ENZ_hMMP2: NovaScreen (NVS) Enzymatic Assay for human Matrix Metalloproteinase-2 (MMP2) (AID 2283184). In outline: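 Compounds first screened in duplicate at a single 25 uM, with actives followed up in concentration series. Recombinant human MMP2 cleaves a fluorogenic substrate; fluorescence taken at 1 h, inhibition fitted relative to DMSO.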

For assay [19], the target named is human Matrix Metalloproteinase-9 (MMP9), MMP9 (gene 4318) (UniProt P14780). Description: NVS_ENZ_hMMP9: NovaScreen (NVS) Enzymatic Assay for human Matrix Metalloproteinase-9 (MMP9) (AID 2283190).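 Also: cell-free recombinant MMP9 protease activity read by fluorescent substrate signal; active means inhibition seen as loss of fluorescence signal versus DMSO.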 The gist of the method:
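Cell-free fluorescence-intensity enzyme activity assay using extracted protein, read 1 h after dosing. Loss of signal versus DMSO baseline indicates inhibition; primary screen in duplicate at 25 uM, actives followed up in concentration series.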

Assay [20] concerns the target human MAP Kinase-Activated Protein Kinase 2 (MAPKAPK2), MAPKAPK2 (gene 9261) (UniProt P49137). Description: NVS_ENZ_hMAPKAPK2: NovaScreen (NVS) Enzymatic Assay for human MAP Kinase-Activated Protein Kinase 2 (MAPKAPK2) (AID 2283178). The gist of the method:
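Chemicals screened in duplicate at 25 uM, then to 50 uM top concentration in concentration-response, against recombinant human MAPKAPK2; substrate conversion read 1 hr post-dosing by fluorescence after electrophoretic mobility-shift separation, loss-of-signal relative to DMSO.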

Inconclusive results are not listed. Activity calls are given as the source filed them. The calls were made as follows: active = hit-call score of the fitted dose curve at least 0.9, where 1 is the maximum; inconclusive = response in the unintended direction; inactive = score below 0.9.

Sequence of human Phosphodiesterase 4A1 (PDE4A1), PDE4A (gene 5141) (P27815 whole entry, looked up): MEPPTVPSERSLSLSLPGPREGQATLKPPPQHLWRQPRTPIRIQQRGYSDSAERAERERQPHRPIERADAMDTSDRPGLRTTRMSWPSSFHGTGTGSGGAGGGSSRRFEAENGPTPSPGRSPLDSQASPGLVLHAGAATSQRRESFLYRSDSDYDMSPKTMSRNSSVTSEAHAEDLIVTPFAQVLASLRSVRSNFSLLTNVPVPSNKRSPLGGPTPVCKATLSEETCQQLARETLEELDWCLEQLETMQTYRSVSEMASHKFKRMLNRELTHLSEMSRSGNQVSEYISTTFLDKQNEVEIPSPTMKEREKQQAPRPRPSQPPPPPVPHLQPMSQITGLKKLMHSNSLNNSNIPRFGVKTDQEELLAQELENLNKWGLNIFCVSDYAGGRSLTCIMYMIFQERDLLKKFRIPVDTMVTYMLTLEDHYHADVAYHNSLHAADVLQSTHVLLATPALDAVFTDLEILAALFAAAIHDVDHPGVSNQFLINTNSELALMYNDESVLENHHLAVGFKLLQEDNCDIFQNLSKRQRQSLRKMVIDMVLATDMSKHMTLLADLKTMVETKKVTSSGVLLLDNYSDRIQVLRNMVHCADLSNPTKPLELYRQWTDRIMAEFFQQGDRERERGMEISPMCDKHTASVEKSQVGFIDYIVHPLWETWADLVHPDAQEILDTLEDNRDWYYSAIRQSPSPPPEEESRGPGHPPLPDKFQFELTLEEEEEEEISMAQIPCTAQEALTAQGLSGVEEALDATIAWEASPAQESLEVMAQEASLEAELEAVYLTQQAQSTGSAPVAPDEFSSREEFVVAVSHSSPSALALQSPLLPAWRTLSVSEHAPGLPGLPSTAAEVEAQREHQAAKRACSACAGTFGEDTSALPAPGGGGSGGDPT
Sequence of human Ephrin type-A Receptor 1 (EphA1), EPHA1 (gene 2041) (P21709 whole entry, looked up): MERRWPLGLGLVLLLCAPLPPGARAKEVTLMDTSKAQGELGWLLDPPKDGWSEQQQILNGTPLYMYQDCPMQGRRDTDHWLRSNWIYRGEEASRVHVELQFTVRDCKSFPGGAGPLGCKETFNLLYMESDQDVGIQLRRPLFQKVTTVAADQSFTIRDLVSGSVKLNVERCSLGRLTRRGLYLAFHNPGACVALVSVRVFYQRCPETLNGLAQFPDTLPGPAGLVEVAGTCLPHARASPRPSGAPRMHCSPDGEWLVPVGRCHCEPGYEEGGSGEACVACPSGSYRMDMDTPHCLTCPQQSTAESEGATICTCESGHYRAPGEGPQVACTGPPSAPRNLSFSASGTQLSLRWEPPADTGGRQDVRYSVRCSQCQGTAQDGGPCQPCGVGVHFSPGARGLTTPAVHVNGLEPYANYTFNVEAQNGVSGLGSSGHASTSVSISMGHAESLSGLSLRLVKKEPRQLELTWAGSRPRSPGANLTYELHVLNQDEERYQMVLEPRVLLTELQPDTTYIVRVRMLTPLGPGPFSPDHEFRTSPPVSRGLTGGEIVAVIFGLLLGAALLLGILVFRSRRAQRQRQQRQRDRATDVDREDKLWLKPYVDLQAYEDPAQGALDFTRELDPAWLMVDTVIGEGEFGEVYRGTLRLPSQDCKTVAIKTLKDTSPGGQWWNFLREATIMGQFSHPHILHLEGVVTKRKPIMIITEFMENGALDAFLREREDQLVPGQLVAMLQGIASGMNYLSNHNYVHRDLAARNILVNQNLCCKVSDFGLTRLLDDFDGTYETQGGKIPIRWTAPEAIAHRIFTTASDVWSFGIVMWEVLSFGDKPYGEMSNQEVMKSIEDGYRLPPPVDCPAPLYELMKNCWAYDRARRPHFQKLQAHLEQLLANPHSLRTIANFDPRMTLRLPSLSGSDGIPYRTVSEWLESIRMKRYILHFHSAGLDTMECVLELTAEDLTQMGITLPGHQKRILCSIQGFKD
Sequence of human Janus Kinase 2 (Jak2), JAK2 (gene 3717) (O60674 whole entry, looked up): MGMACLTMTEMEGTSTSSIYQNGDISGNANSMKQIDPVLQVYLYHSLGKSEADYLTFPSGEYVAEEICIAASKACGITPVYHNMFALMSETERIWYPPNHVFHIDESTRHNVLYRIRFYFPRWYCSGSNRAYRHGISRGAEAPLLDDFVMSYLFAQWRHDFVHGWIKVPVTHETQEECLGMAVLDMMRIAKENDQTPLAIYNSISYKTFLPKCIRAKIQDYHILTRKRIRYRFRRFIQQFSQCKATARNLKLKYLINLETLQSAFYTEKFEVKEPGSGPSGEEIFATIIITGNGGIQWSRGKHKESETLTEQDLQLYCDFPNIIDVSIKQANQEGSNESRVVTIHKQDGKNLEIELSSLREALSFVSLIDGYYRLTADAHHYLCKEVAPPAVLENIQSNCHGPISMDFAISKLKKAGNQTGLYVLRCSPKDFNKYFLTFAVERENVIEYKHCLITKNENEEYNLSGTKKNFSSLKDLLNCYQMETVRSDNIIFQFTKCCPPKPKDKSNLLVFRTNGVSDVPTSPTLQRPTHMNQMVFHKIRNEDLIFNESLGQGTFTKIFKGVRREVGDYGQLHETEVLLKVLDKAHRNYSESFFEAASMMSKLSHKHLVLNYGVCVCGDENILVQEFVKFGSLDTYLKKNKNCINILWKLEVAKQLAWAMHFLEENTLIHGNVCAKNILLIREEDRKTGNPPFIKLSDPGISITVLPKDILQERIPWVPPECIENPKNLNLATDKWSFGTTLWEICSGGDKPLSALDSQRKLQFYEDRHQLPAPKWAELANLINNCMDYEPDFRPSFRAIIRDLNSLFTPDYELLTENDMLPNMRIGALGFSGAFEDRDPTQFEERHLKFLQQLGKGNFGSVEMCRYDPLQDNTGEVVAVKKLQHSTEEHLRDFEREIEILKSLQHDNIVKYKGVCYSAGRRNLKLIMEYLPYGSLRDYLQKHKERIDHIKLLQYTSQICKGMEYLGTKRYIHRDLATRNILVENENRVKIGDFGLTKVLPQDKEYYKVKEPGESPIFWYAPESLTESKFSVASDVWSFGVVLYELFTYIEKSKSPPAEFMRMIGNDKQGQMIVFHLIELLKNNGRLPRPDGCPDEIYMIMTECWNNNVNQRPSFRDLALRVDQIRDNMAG
Sequence of human Matrix Metalloproteinase-2 (MMP2), MMP2 (gene 4313) (P08253 whole entry, looked up): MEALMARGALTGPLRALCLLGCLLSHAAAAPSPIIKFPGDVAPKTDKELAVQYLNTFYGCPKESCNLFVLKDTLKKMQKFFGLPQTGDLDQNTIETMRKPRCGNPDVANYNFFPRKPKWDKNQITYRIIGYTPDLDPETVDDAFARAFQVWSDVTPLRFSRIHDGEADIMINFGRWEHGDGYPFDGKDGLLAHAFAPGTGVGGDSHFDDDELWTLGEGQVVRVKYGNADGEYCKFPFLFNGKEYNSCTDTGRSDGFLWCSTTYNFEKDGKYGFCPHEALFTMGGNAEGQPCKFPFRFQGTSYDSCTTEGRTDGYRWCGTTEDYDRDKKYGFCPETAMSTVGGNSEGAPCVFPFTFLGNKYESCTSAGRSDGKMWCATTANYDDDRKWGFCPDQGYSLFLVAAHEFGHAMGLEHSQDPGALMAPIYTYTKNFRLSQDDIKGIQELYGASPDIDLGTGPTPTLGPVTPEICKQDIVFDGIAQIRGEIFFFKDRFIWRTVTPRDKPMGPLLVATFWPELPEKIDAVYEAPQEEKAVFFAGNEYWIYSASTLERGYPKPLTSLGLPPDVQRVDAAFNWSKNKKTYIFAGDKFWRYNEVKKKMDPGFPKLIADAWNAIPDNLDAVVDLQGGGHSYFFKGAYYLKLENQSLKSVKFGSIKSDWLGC
Sequence of Histone deacetylase 3 (Homo sapiens) (O15379 whole entry, looked up): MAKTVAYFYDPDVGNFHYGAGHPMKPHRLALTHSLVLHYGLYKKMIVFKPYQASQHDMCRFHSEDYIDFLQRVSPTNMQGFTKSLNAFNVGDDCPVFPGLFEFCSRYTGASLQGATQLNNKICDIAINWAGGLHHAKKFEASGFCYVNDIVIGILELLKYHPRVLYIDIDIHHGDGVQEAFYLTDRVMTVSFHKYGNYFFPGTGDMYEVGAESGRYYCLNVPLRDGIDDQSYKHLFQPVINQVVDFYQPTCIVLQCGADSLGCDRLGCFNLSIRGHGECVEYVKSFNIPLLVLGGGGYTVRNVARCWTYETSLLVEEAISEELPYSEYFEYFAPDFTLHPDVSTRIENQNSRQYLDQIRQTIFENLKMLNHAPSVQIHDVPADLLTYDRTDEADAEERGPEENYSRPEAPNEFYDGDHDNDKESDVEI
Sequence of human Matrix Metalloproteinase-3 (MMP3), MMP3 (gene 4314) (P08254 whole entry, looked up): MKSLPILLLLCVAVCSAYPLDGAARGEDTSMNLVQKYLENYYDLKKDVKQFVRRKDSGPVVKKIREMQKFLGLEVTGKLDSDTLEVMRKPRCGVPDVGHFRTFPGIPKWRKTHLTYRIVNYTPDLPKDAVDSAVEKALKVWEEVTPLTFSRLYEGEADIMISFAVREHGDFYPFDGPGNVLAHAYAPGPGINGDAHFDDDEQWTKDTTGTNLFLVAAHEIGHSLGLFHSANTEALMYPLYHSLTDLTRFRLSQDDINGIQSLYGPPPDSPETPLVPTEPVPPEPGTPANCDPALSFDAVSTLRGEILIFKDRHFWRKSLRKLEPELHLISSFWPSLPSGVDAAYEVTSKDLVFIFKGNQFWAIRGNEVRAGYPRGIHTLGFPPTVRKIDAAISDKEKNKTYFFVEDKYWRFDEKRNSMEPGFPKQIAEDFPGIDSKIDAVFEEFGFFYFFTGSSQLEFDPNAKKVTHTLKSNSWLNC
Sequence of Mitogen-activated protein kinase 3 (Homo sapiens) (P27361 whole entry, looked up): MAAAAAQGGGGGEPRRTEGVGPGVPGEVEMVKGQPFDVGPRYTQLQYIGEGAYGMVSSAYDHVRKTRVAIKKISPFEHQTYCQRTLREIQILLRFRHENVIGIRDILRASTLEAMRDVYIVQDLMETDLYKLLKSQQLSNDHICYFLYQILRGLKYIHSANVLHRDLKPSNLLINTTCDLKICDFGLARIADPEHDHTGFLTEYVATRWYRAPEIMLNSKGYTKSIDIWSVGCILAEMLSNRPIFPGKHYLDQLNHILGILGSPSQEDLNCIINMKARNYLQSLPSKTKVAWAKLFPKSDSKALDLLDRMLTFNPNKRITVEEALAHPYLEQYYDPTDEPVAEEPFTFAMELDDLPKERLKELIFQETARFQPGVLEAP

Consider `CCCCC(CC)COC(=O)CCCCCCCC(=O)OCC(CC)CCCC` (stereo unspecified), for which the AC50 (as a rule, the concentration at which the activity in the assay is half-maximal) in [1] was 6.97 µM (active). The molecule was classed as inactive in assay [2].
In the case of `O=C(O)CC(O)(CC(=O)O)C(=O)O`, the result in assay [3], in assay [4], in assay [5] and in assay [6] was inactive.
`CC1(C)C(=O)NC(=O)N1CO`: in assay [7], the molecule was called inactive.
`Cc1cc(SC2=C(O)C[C@@](CCc3ccc(N)cc3)(C(C)C)OC2=O)c(C(C)(C)C)cc1CO`: the AC50 in [8] is 7.01 µM (active). For the same molecule, the result in assay [4] was inactive.
For the molecule `CCCCc1nc2cccnc2n1Cc1ccc(-c2ccccc2-c2nnn[nH]2)cc1`, the molecule was classed as inactive in assay [9] and in [6]. Further, the AC50 in [10] is 17.2 µM (active); in [11] it was 24.1 µM (active); in assay [12] it was 22.9 µM (active); in assay [13], 11.6 µM (active).
As for `CCCCCCCCCCCCCCOS(=O)(=O)O`, the AC50 in assay [1] was 25.4 µM (active); in [12], 26 µM (active); in assay [13] it was 18.6 µM (active).
Turning to `CN(C)CCCN(C)CCCN(C)C`, in assay [8], the AC50 is 31.8 µM (active). In addition, the outcome in assay [14] and in assay [13] was inactive.
As for `CS(=O)(=O)c1ccc([C@@H](C[C@H]2CCC(=O)C2)C(=O)Nc2cnccn2)cc1Cl`, the result in assay [9] and in assay [6] was inactive.
Take `CN(C)C(=O)NC1(c2ccccc2)CCN(CCC[C@]2(c3ccc(Cl)c(Cl)c3)CCCN(C(=O)c3ccccc3)C2)CC1`: the AC50 in assay [8] is 5.89 µM (active). Further, the molecule was called inactive in assay [7], in assay [4], in assay [15], in [6], in assay [16] and in assay [13]. In addition, the molecule was called inactive in [17].
Turning to `O=C(NS(=O)(=O)/C=C/c1cccs1)c1ccc(F)cc1Br`, the molecule was classed as inactive in [9].
As for `O=NO`, the call in [7] was inactive.
Consider `CC(C)(O)c1ccc(CNC(=O)c2cccnc2Oc2ccc(F)cc2)cc1`, for which the molecule was called inactive in [1] and in assay [4].
`O=C(O)CN(CC(=O)O)CC(=O)O`: the molecule was called inactive in assay [7].
For the molecule `CCN(CC)CCOc1ccc(C(=C(Cl)c2ccccc2)c2ccccc2)cc1`, the molecule was classed as inactive in [8] and in assay [9]. In addition, the AC50 in [3] is 33.6 µM (active); in [10], 4.17 µM (active); in assay [15] it was 19.8 µM (active).
As for `Cn1cnc2c1c(=O)[nH]c(=O)n2C`, the molecule was classed as inactive in [8], in assay [11], in assay [18] and in assay [19].
As for `C/C=C/c1ccc(OC)cc1`, the molecule was classed as inactive in assay [7].
As for `Cc1cc(Cc2ccc(N)c(C)c2)ccc1N`, the outcome in assay [1] and in [18] was inactive.
As to `CN(C)C(=O)NC1(c2ccccc2)CCN(CC[C@@]2(c3ccc(F)c(F)c3)CN(C(=O)c3ccccc3)CCO2)CC1`, the AC50 in assay [8] was 19.1 µM (active). In addition, the molecule was called inactive in assay [16].
With `Cc1occc(=O)c1O`, in assay [7], the molecule was called inactive.
On to `CN(C)CCCN1c2ccccc2Sc2ccc(Cl)cc21`, for which the AC50 in assay [8] is 7.76 µM (active). Further, in [9], the outcome was inactive.
With `CCc1cc(C2=C(C(=O)O)N(c3ccccc3C(F)(F)F)S(=O)(=O)c3ccccc32)cc2c1OCO2`, the figures for the AC50 in assay [1], in [11] and in assay [12] were 8.94 µM (active), 29.6 µM (active) and 25 µM (active), respectively. Moreover, the call in [7], in [14] and in assay [13] was inactive.
`O=C1c2c(O)cccc2Cc2cccc(O)c21`: the AC50 in assay [1] was 4.55 µM (active); in [11] it was 0.671 µM (active); in assay [14] it was 20.3 µM (active); in assay [18] it was 10.2 µM (active); in assay [12], 8.87 µM (active). The result in assay [10] and in assay [20] was inactive.

The record behind these values is PubChem BioAssay (EPA / NIEHS).
